Data published in PubChem BioAssay AID2328 (The Scripps Research Institute Molecular Screening Center, 2010).
Some of the results follow. Values without a mark were called inactive.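 Rule for the calls: active = mean inhibition over triplicates above a set limit taken from the primary EBNA-1 screen (cut at about 37% in these data); inactive = the rest.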

The compounds below were run against Lytic switch protein BZLF1 (Epstein-Barr virus (strain B95-8)) (UniProt P03206) (assay: EBV Zta DNA binding inhibitors, counter-screen for EBNA-1 inhibitor project, biochemical, fluorescence polarization, triplicate (AID 2328;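 note: purified full length Zta protein with Cy5 labeled ZRE DNA probe; 0% = Zta with DMSO and 100% = wells lacking Zta protein; inhibitors lower polarization by freeing the labeled DNA probe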)). Details: Zta-ZRE DNA binding, Cy5 fluorescence polarization; at 11.1 µM; stronger effect = higher value.
Lytic switch protein BZLF1 (Epstein-Barr virus (strain B95-8)), sequence (P03206 whole entry, looked up): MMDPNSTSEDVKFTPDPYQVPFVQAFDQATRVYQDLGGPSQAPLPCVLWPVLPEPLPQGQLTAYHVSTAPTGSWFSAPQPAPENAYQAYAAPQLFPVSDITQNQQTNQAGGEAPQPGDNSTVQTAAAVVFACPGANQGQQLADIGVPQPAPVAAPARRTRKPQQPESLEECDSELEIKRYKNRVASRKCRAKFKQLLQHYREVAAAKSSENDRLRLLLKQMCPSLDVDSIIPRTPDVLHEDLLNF

| Compound | inhibition [%] |
| --- | --- |
| Cc1ccc(O)c(/C=N/NC(=O)COc2ccc3c(C)cc(=O)oc3c2)c1 | -17 |
| Nc1ccc(S(=O)(=O)Nc2nccc(/C=C/c3ccc(Br)s3)n2)cc1 | -3.48 |
| O=C(COc1ccc(/C=N/NC(=O)c2ccc(O)cc2)cc1)Nc1ccc([N+](=O)[O-])cc1 | 31.8 |
| CCOc1cccc(NC(=O)Cn2nc(-c3ccc4c(c3)OCCO4)ccc2=O)c1 | -0.94 |
| Nc1nnc(SCC(=O)Nc2ccc3nc(SCC(=O)Nc4ccccc4)sc3c2)s1 | 8.16 |
| Cc1cccc(NC(=O)Cn2c(=O)n(Cc3ccccc3)c(=O)c3c(C)c(C)sc32)c1 | -8.61 |
| CCOc1ccc(C(=O)NC(=S)Nc2ccc(NC(=O)C(C)C)cc2)cc1[N+](=O)[O-] | -3.36 |
| COc1ccc(C)cc1NC(=O)NCc1ccccn1 | -2.35 |
| Cc1ccc(-c2nn(-c3ccccc3)cc2/C=C2\SC(=S)N(CCCCCC(=O)O)C2=O)o1 | 5.22 |
| C/C(=N\N=C(N)N)c1ccc(Cl)cc1 | 1.14 |
| CCOc1ccc(OCC)c(NC(=O)C(NS(=O)(=O)c2ccc3c(c2)oc(=O)n3C)C(C)C)c1 (centres undefined) | 22.3 |
| Cc1[nH]n(C(N)=S)c(=O)c1N=Nc1ccc(Cl)cc1Cl | -7.48 |
| CC(=O)Nc1ccc(S(=O)(=O)NCC(=O)OCc2cc(=O)oc3ccc4ccccc4c23)cc1 | 7.35 |
| COc1ccc(C(=O)CSc2nnc(NC(=O)C3CC(=O)N(c4cccc(OC)c4)C3)s2)cc1 (centres undefined) | -0.54 |
